Assay outcomes: PubChem BioAssay, The Scripps Research Institute Molecular Screening Center
A selection: hits, their analogues and other compounds. The true share with any hit is near 3.2%.
MsrA act: bovine MsrA enzyme activators, primary screen, biochemical, absorbance, HTS; purified bovine MsrA, absorbance read-out; activation, % at 10.6 µM; actives 0.3% (n = 360,000); AID 602163, 2012; in the data active = activation above about 7.5%;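 also: 0% = vehicle and 100% = reference activator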
PG9 Ab binder: binders of HIV-1 gp120 antibody PG9, primary screen, biochemical, TR-FRET | inhibition, % at 6.7 µM | actives 0.43% (n = 360,000) | HIV-1 gp120 / PG9 antibody interaction | TR-FRET gp120-PG9 antibody binding | AID 624416, 2012; in the data active = inhibition above about 8.5%
HGIII-sPLA2 inh: human group III sPLA2 inhibitors, primary screen, biochemical, QFRET, BODIPY PC-A2 liposome substrate; inhibition, % at 12.2 µM; QFRET BODIPY PC-A2 liposome hydrolysis, fluorescence; AID 743126, 2013; actives 0.56% (n = 370,000);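 active = inhibition above mean plus 3 SD of compounds lying within the high and low control bounds, cut at about 19% in these data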;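 also: 0% = median of test compound wells and 100% = no enzyme DMSO wells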
Target sequence (Q9NZ20 whole entry, looked up): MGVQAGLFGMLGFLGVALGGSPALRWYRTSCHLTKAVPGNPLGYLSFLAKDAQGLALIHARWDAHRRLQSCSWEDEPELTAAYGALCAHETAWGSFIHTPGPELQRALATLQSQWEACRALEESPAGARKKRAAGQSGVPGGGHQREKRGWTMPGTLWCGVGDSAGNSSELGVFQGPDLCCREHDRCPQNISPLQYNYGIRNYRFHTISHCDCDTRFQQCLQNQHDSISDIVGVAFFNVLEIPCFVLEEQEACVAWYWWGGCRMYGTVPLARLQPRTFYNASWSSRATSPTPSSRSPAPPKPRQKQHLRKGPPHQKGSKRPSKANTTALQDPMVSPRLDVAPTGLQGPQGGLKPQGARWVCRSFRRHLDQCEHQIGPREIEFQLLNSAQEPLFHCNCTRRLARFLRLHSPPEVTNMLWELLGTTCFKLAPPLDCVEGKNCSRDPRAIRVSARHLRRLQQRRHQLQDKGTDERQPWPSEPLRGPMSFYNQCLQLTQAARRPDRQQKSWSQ
MsrA inhibitor: bovine MsrA enzyme inhibitors, primary screen, biochemical, absorbance, HTS; inhibition, % at 15.5 µM; purified bovine MsrA, absorbance read-out; Methionine sulfoxide reductase A (Bos taurus); actives 0.75% (n = 360,000); AID 651718, 2012; in the data active = inhibition above about 4.5%;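 also: 0% = vehicle wells with enzyme and 100% = reference inhibitor wells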
rCAG RNA binder: binders of r(CAG) RNA repeats, primary screen, biochemical, fluorescence; r(CAG) RNA repeat, TO-PRO-1 dye displacement fluorescence; inhibition, % at 3 µM; actives 1.3% (n = 370,000);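 active = inhibition above the plate cutoff, the mean of all test compounds on that plate plus 3 SD, cut at about 35% in these data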;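 also: 0% = DMSO alone and 100% = 100 µM mitoxantrone as full dye displacement; higher means more dye released from RNA so lower well fluorescence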
* marks the source's active call; other numbers are inactive results.

Screening CCOC(=O)/C=C(\C)Sc1cc(O)c2ccccc2c1O returned MsrA act 3, PG9 Ab binder 0, HGIII-sPLA2 inh 5, MsrA inhibitor 41* and rCAG RNA binder 25.
For CCCC(=O)NC(c1cccc([N+](=O)[O-])c1)c1ccc2cccnc2c1O (centres undefined) the results were MsrA act 0, PG9 Ab binder -2, HGIII-sPLA2 inh 22*, MsrA inhibitor -1 and rCAG RNA binder 8.
For Cc1ccc(-c2n[nH]c(=S)n2/N=C/C=C/c2ccccc2[N+](=O)[O-])cc1 the results were MsrA act -3, PG9 Ab binder 0, HGIII-sPLA2 inh 1, MsrA inhibitor 1 and rCAG RNA binder 40*.
For Brc1ccccc1Cn1nnc(-c2ccc(N3CCOCC3)cc2)n1 the results were HGIII-sPLA2 inh -7 and rCAG RNA binder 1.
`O=C(O)CCCC(=O)Nc1nncs1` gave MsrA act -7, PG9 Ab binder -2, HGIII-sPLA2 inh -1, MsrA inhibitor -1 and rCAG RNA binder 0.
COc1cccc2sc(Nc3nc4ccc(NC(C)=O)cc4s3)nc12 was read as MsrA act -3, PG9 Ab binder 0, HGIII-sPLA2 inh -34, MsrA inhibitor 2 and rCAG RNA binder 49*.
Cc1cc(C)n2ncc(C(=O)Nc3ccc4c(c3)CCC4)c2n1 was read as HGIII-sPLA2 inh 0.
Screening CCCCCCCCN1C(=O)N2Cc3ccc(C)cc3C2CS1(=O)=O (centres undefined) returned HGIII-sPLA2 inh 2 and rCAG RNA binder -1.
CN(C)CCCNc1nc(-c2ccc(Cl)cc2)nc2ccccc12 was read as MsrA act -2, PG9 Ab binder 1, HGIII-sPLA2 inh -8, MsrA inhibitor 6.0* and rCAG RNA binder 3.
`COc1ccc(NC(=O)N(CCc2c(C)[nH]c3ccccc23)Cc2cccs2)cc1OC` gave HGIII-sPLA2 inh -22 and rCAG RNA binder 4.
CCOC(=O)C(N)CSC1CC(=O)N(c2ccc(C(=O)OC)cc2)C1=O (centres undefined) was read as MsrA act 11*, PG9 Ab binder 0, HGIII-sPLA2 inh 5, MsrA inhibitor 0 and rCAG RNA binder 1.
`CC(C)c1noc2ncc(C(=O)c3cc(Cl)cc(Cl)c3O)cc12` gave MsrA act 1, PG9 Ab binder 1, HGIII-sPLA2 inh -3, MsrA inhibitor 0 and rCAG RNA binder 47*.
Screening COCC(C)N1C(=O)Cc2c1nc(N)c1c(N)nc(N3CCN(c4ccccc4F)CC3)c(C#N)c21 (centres undefined) returned MsrA act -7, PG9 Ab binder 2, HGIII-sPLA2 inh 25*, MsrA inhibitor 0 and rCAG RNA binder 18.
Screening COc1cc(O)c(C(CC(=O)N2CC(C)OC(C)C2)c2ccc3c(c2)OCO3)c(OC)c1 (centres undefined) returned HGIII-sPLA2 inh -7.
`N#Cc1ccc(Cn2ccc3ccc(-c4ccc5ccn(C(=O)c6ccccc6)c5c4)cc32)cc1` gave HGIII-sPLA2 inh 1 and rCAG RNA binder 16.
Screening Cc1ccc(/C=C2/C(=O)ON=C2c2ccccc2)o1 returned MsrA act -3, PG9 Ab binder -3, HGIII-sPLA2 inh -5, MsrA inhibitor 0 and rCAG RNA binder 39*.
Screening CC(C)OC(=O)c1ccc(NCc2cc(O)ccc2O)cc1 returned MsrA act -5, PG9 Ab binder 1, HGIII-sPLA2 inh 22*, MsrA inhibitor 1 and rCAG RNA binder 5.
Screening c1ccc2c(c1)nc(N1CCOCC1)c1nncn12 returned MsrA act -1, PG9 Ab binder 1, HGIII-sPLA2 inh 2, MsrA inhibitor 4.6* and rCAG RNA binder -1.
CC1(C)CC(=O)C=C(C#CC2CC2)C1 was read as PG9 Ab binder -1, HGIII-sPLA2 inh 0, MsrA inhibitor 0 and rCAG RNA binder 6.
COc1ccc(Cl)cc1-c1cc(C(=O)Nc2ccc(C(C)(C)C)cc2)[nH]n1 was read as MsrA act -4, PG9 Ab binder 0, HGIII-sPLA2 inh -10, MsrA inhibitor 0 and rCAG RNA binder 12.
For CCC(C)NC(=O)C1CCN(S(=O)(=O)c2ccc3[nH]c(=O)oc3c2)CC1 (centres undefined) the results were HGIII-sPLA2 inh 2 and rCAG RNA binder 7.
COc1ccc2cc(/C=C3\SC(=S)NC3=O)c(N3CCOCC3)nc2c1 was read as MsrA act -6, PG9 Ab binder 1, HGIII-sPLA2 inh -11, MsrA inhibitor 3 and rCAG RNA binder 65*.
O=C(NCc1cccnc1)c1cccc(Cl)c1 was read as MsrA act -5, PG9 Ab binder -1, HGIII-sPLA2 inh 1, MsrA inhibitor 0 and rCAG RNA binder 2.
For O=C(CCn1nnc(-c2cccs2)n1)N1CCOCC1 the results were HGIII-sPLA2 inh 16 and rCAG RNA binder 2.
Screening CCCCCCCNC(=O)C1(CC2CC(c3ccc(Cl)cc3)=NO2)CCN(C(=O)C2(C)CC2)CC1 (centres undefined) returned MsrA act 8.5*.
For O=c1c2ccccc2nc(/C=C/c2ccccc2)n1CCCO the results were MsrA act -14, PG9 Ab binder -3, HGIII-sPLA2 inh -1, MsrA inhibitor 4.6* and rCAG RNA binder 2.
For CC1C(O)=C(c2nc3ccccc3[nH]2)C(=N)N1c1ccccc1 (centres undefined) the results were MsrA act -5, PG9 Ab binder -1, HGIII-sPLA2 inh 23*, MsrA inhibitor 0 and rCAG RNA binder -2.
For O=C(NC1CCCCN(Cc2ccc(Cl)cc2)C1=O)c1cccc(F)c1 (centres undefined) the results were HGIII-sPLA2 inh 16 and rCAG RNA binder 4.
Screening Cc1cc(C)c2c(-n3cccc3)c(C(=O)NNS(=O)(=O)c3ccc(Cl)cc3)sc2n1 returned MsrA act 0, PG9 Ab binder -2, HGIII-sPLA2 inh -56, MsrA inhibitor 0 and rCAG RNA binder 35*.
`COC(=O)[C@]12CCCCC=C1N(CCC1=CCCCC1)C(=O)[C@H](CC(=O)NCc1cccc3ccccc13)C2` gave MsrA act -2, PG9 Ab binder 2, HGIII-sPLA2 inh -11, MsrA inhibitor -1 and rCAG RNA binder 7.
`Fc1ccc(CN2CCCN(C(=S)Nc3ccc(F)cc3)CC2)cc1` gave MsrA act -1, PG9 Ab binder -2, HGIII-sPLA2 inh -1, MsrA inhibitor -1 and rCAG RNA binder -4.
Cc1ccc(S(=O)(=O)NN2C(=O)/C(=C/c3cccc(F)c3)SC2=S)cc1 was read as MsrA act -1, PG9 Ab binder -1, HGIII-sPLA2 inh -16, MsrA inhibitor 3 and rCAG RNA binder 75*.
